According to PubChem BioAssay (Tox21):
Records with an inconclusive call do not appear. The source made the active and inactive calls. The call rests on the fitted dose curve; in most records, active means well fitted cell-killing curve with a large enough effect in the repeat runs; inconclusive means weak or mixed curves, or effect the other way; inactive means flat fitted curve, though single readings scatter.

Assay: qHTS RealTime-Glo MT Cell Viability Assay in HEK293 cells - 24 hour (AID 1224886); further: nearly all actives have a fitted effect of over 50% in size; on activity change, negative = cytotoxicity: top concentration of the series differs between compounds
Conditions: RealTime-Glo luminescence; series mostly up to 76.8 µM; activity change, negative = cytotoxicity: at the top concentration
Procedure, shortened: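 Viability tracked continuously by luminescence as live cells reduce a prosubstrate for NanoLuc; HEK293 cells preincubated 5 h, compound-treated at 37 C, and read at 0, 8, 16, 24, 32 and 40 h.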
On the % scale 0 is the no-effect control and ±100 the full control effect; potency means the concentration at half of the fitted maximal effect.

Structure (SMILES) | activity change, negative = cytotoxicity | Potency
c1ccccc1 | -0.404% (inactive) | 
Cc1ccccc1C(=O)N1CC/C(=N\OS(=O)(=O)O)c2ccc(Cl)cc21 | -3.38% [at 35.3 µM] (inactive) | 
C[CH2][Ge]([Cl])([CH2]C)[CH2]C | 1.7% (inactive) | 
CCOC(=O)CC#N | 0.34% (inactive) | 
CCOc1ccc(NC(=O)OC(C)C)cc1OCC | -18.3% (inactive) | 
OC(CCN1CCCCC1)(c1ccccc1)c1ccccc1 | -15.9% [at 35.3 µM] (inactive) | 
C[N+](C)(C)CC(O)CCl (configuration not stated) | -4.26% (inactive) | 
CCCCCCCC/C=C\CCCCCCCC(=O)OC[C@@H](O)[C@H]1OC[C@H](O)[C@H]1O | 4.39% (inactive) | 
CCCCCCCCOC(C)=O | 10.1% (inactive) | 
O=C(O)c1ccc(OCCN2CCCCC2)cc1 | 6.98% [at 35.3 µM] (inactive) | 
FC(F)(F)c1ccc(Cl)cc1Cl | 8.38% (inactive) | 
COC(=O)CCC(=O)O | 15.2% (inactive) | 
NS(=O)(=O)c1cc2c(cc1Cl)NC(CC1CCCC1)NS2(=O)=O (configuration not stated) | 2.83% [at 35.3 µM] (inactive) | 
CC(C)COC(=O)CCCCC(=O)OCC(C)C | -9.3% (inactive) | 
CC(C)COC(=O)/C=C/c1ccccc1 | -8.42% (inactive) | 
CC1(N)CCC(C(C)(C)N)CC1 (configuration not stated) | 0.72% (inactive) | 
O=S1(=O)CCCC1 | 14.6% (inactive) | 
CC1CCC(C(C)(C)S)C(=O)C1 (configuration not stated) |  | 3.89 µM (active)
CCNC(=O)/C=C/c1cccc(Br)c1 | -1.51% [at 35.3 µM] (inactive) | 

Structure (SMILES) | activity change, negative = cytotoxicity | Potency
C=COCCOCCOC=C | 0.136% (inactive) | 
COc1cc(C=O)ccc1OC(=O)C(C)C | -1.92% (inactive) | 
CCOC(=O)CCc1ccccc1 | 3.37% (inactive) | 
Cc1nc(C)nc(N2C[C@@H](C)N(c3ccnc([C@@H](C)O)n3)[C@@H](C)C2)n1 | 6.04% [at 35.3 µM] (inactive) | 
NS(=O)(=O)c1ccc(Cl)c(S(N)(=O)=O)c1 | 8.78% [at 35.3 µM] (inactive) | 
CCCCCCCC[Si](OCC)(OCC)OCC | 1.37% (inactive) | 
O=C(c1ccc2c(c1)C(=O)OC2=O)c1ccc2c(c1)C(=O)OC2=O | 5.45% (inactive) | 
C=CC(C)(O)CC/C=C(\C)CC (configuration not stated) | 3.25% (inactive) | 
O=C(Nc1cccc(C2=NCCN2)c1)Nc1cccc(C2=NCCN2)c1 | -1.62% [at 15.8 µM] (inactive) | 
CC(C)=CC(C)(C)C | 7.83% (inactive) | 
O=CN1CCOCC1 | 16.4% (inactive) | 
C[C@@H]1C[C@H]2[C@@H]3C[C@H](F)C4=CC(=O)C=C[C@]4(C)[C@@]3(F)[C@@H](O)C[C@]2(C)[C@@]1(O)C(=O)CO | 3.44% [at 35.3 µM] (inactive) | 
Cc1c(C(C)C)c(=O)n(-c2ccccc2)n1C | 3.05% [at 35.3 µM] (inactive) | 
CC(C)CCC(=O)CCC(C)C | 18.3% (inactive) | 
C=C(C)C(=O)OC | -14.8% (inactive) | 
N#CCCOCCOCCC#N | 16.8% (inactive) | 
CC(C)(C)c1ccc(C=O)cc1 | 1.35% (inactive) | 
CCN(Cc1cccc(S(=O)(=O)O)c1)c1ccccc1 | -3.91% (inactive) | 
